# Experimental data taken from PubChem BioAssay (NCI).
# Values joined by “and” are separate entries in the source; they are usually repeats but may differ in a detail not shown here. Equal entries are not always repeated. About 83,000 compounds went through this panel and 20% of them were active in at least one assay; those are over-represented in the sample as a whole.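 Interpretation: 100, growth as untreated; towards 0, rising growth inhibition; 0, no net growth; 0 to -100, cell death. Compounds scoring below 10 were considered active.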 Values without a mark were called inactive. Active and inactive are the calls of the source.
# System: MDA-MB-468 breast
# Assay: NCI-60 one-dose screen, 48 h (100 = growth as untreated, 0 = no growth, -100 = all killed)
# Conditions: 10 µM unless noted
row,Structure (SMILES),growth
1,COC(=O)Cc1nc(C#N)c(N(C)C)o1,97.8%
2,Cc1cc(N2CCN(C)CC2)nc(NCc2cc(Nc3ccnc4cc(Cl)ccc34)ccc2F)n1,-60.4% (active)
3,O=C(CCn1cnc2c(cc(-c3ccccc3)n2-c2ccccc2)c1=O)Nc1ccc(F)cc1,78%
4,CC[C@]1(O)C[C@@H]2CN(CCc3c([nH]c4ccccc34)[C@@](C(=O)OC)(c3cc4c(cc3OC)N(C)[C@H]3[C@@](O)(C(N)=O)[C@H](O)[C@]5(CC)[C@@H]6C[C@@H]6CN6CC[C@]43[C@@H]65)C2)C1,43.8%
5,N#Cc1c(N)nn(C(=O)c2ccc(NC(=O)c3ccccn3)cc2)c1-c1ccc(Cl)cc1,-29.3% (active)
6,CCN(CC)CCCC(C)Nc1cnc(C(=O)Nc2cccc3ccc(OC)nc23)cn1 (configuration not stated),79.1%
7,Cn1c(SCC(=O)c2ccc(Br)cc2)nc2ccccc2c1=O,89.9%
8,CCOC(=O)c1c(Nc2ccccc2)nn2c(-c3ccc(Br)cc3)ccnc12,67.5%
9,CCN1C(=O)N(c2ccccc2)C2NN=c3s/c(=C4\C(=O)N(C(C)C)c5ccccc54)c(=O)n3C21 (configuration not stated),21.4%
10,COc1ccc(-c2nc(SCCC(C)C)nc(Nc3ccc(C(=O)O)cc3)c2C#N)cc1,105%
11,CCOc1cccc(/C=N/NC(=O)Cc2ccc(Nc3ccnc(C(F)(F)F)c3)cc2)c1O,1.86% (active)
12,C/C(=N\NC(=O)CSc1nc2ccccc2c(=O)n1CCc1ccc(S(N)(=O)=O)cc1)c1ccccn1,25.3%
13,Cc1ccc(Nc2ccc(Nc3ccc(C)cc3S(=O)(=O)O)c3c2C(=O)c2ccccc2C3=O)c(S(=O)(=O)O)c1,104%
14,COc1cc(/C=N/Nc2nc3c([nH]2)c(=O)n(C)c(=O)n3C)ccc1O,103% and 122%
15,COc1ccc(NC(=O)CSc2oc(-c3ccccc3)nc2S(=O)(=O)c2ccc(Cl)cc2)c(OC)c1,57.8%
16,COc1ccc(/C=C2/C(=O)N=C3N2NC(c2ccccc2)=CN3c2ccccc2)cc1,88.9%
17,Cc1cc(Cl)ccc1NC(=O)/C(Cl)=C1/Sc2ccccc2NC1=O,95.1%
18,CC1OC(Oc2c(-c3ccc(O)c(O)c3)oc3cc(O)cc(O)c3c2=O)C(O)C(O)C1O (configuration not stated),102%
19,COc1cccc(/C=N/Nc2nc3ccccc3s2)c1OC,80.3%
20,CNC(=O)c1cc(Oc2ccc3c(c2)sc2nc(-c4ccc(N)cc4)cn23)ccn1,40.6%
21,COc1ccc(Oc2ccc(C3CC(c4cc(OC)c(OC)c(OC)c4)=NN3C(C)=O)cc2)cc1 (configuration not stated),4.96% (active)
22,COc1ccc(/C=C2\N=C(c3ccccc3)N(c3cc(OC)c(OC)cc3C(=O)N3N=C(C)CC3=O)C2=O)cc1,93%
23,COc1ccccc1S(=O)(=O)Nc1ccc2c3c(cc(CCC(=O)NCCCCNc4cccc5c4C(=O)N(C4CCC(=O)NC4=O)C5=O)cc13)C(=O)N2C (configuration not stated),-35.5% (active)
24,CC(=O)C1C(=O)C(=O)N(c2cccc([N+](=O)[O-])c2)C1=O (configuration not stated),102%

row,Structure (SMILES),growth
1,Oc1ccc(/C=C/c2ccccc2)cc1,81.3%
2,Cc1cc(Nc2ccc3c(c2)OCO3)c2cc3c(cc2n1)OCO3,26.5%
3,Cc1ccc(NS(=O)(=O)c2ccc(-c3cnc(C4CC4)o3)cc2)cc1,-0.814% (active)
4,COc1ccc2[nH]c(C(=O)OCc3ccc4c(Br)cc(Br)c(O)c4n3)cc2c1,-77.4% (active)
5,COC(=O)[C@]12CC[C@@H](C)[C@H](C)[C@@H]1C1=CC[C@@H]3[C@@]4(C)C(C#N)=CC(C)=C4CC[C@@]3(C)[C@]1(C)CC2,76.7%
6,Nc1nc(-c2ccc(Cl)cc2)cc(-c2cc3ccccc3oc2=O)n1,94%
7,CCCC(O)Cn1ncc(C(=O)OCC)c1NC(=O)NCc1cccc(C(F)(F)F)c1 (configuration not stated),79.3%
8,CC(C)(C)c1ccc2oc(=O)n(SC(Cl)(Cl)Cl)c2c1,126%
9,Cc1ccc2c(NCCCN(C)C)c3c(C)nn(C)c3nc2c1,22.1%
10,CCOC(=O)Oc1c(OC)cc(C(=O)O[C@@H]2C[C@@H]3CN4CCc5c([nH]c6cc(OC)ccc56)[C@H]4C[C@@H]3[C@H](C(=O)OC)[C@H]2OC)cc1OC,98.8%
11,O=Nc1ccc(NO)c2ccccc12,73.7%
12,C=CC(=O)N[C@@H](/C=C/C(=O)OCC)Cc1ccc(-c2cc(Cl)cc(Cl)c2)cc1,1.83% (active)
13,N#C/C(=C/c1ccc(O)c([N+](=O)[O-])c1)c1nc(-c2ccc([N+](=O)[O-])cc2)cs1,14.3%
14,NC(N)=N/N=C(/c1ccccc1)c1ccccc1F,29.1%
15,C=C1C(=O)O[C@H]2[C@H]1CC/C(Cn1cc(-c3ccccc3C(F)(F)F)nn1)=C\CC[C@@]1(C)O[C@@H]21,-56.1% (active)
16,COc1ccc(S(=O)(=O)NCCCNc2nccc(-n3ccc4cccnc43)n2)cc1,76.2%
17,O=C1Nc2ccc(Br)cc2C1=N/C=c1\[nH]c(=O)/c(=C/c2ccc(Cl)cc2)s1,86.6%
18,Cc1ccc2c(c1)=C/C(=C\c1cc(-c3ccccc3)[nH]c1O)C(=O)N=2,8.74% (active)
19,CCCCCCn1c(-c2ccc(C(=O)O/N=C(\N)c3ccc4c(c3)OCO4)cc2)nc(-c2ccccc2)c1-c1ccccc1,43.4%
20,CC1(C)CC[C@]2(C(=O)N3CCOCC3)CC[C@]3(C)C(=CC[C@@H]4[C@@]5(C)C/C(=C/c6ccccn6)C(=O)C(C)(C)[C@@H]5CC[C@]43C)[C@@H]2C1,40.8%
21,O=C(Nc1ncc(Cc2ccccc2Cl)s1)c1ccc2c(c1)OCCO2,18.5%
22,N#Cc1c(-c2cccs2)cc(-c2cnccn2)nc1SCC(=O)c1ccc(F)cc1,101%
23,COc1ccc(CNc2nc3ccccc3c3c(=O)c4ccccc4sc23)cc1OC,57.4%
